ALDH1A1 inh: qHTS Assay for Inhibitors of Aldehyde Dehydrogenase 1 (ALDH1A1). Aldehyde dehydrogenase 1A1 (Homo sapiens), P00352. Purified ALDH1A1, NADH fluorescence, propionaldehyde substrate. Potency, µM (highest dose often 75.3 µM), inactives show top-dose activity, negative = inhibition, usual class: inhibitors. actives 7.3% (n = 220,000). AID 1030, 2008;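 further: plate controls were no enzyme wells and a reference inhibitor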
Target sequence (P00352 whole entry, looked up): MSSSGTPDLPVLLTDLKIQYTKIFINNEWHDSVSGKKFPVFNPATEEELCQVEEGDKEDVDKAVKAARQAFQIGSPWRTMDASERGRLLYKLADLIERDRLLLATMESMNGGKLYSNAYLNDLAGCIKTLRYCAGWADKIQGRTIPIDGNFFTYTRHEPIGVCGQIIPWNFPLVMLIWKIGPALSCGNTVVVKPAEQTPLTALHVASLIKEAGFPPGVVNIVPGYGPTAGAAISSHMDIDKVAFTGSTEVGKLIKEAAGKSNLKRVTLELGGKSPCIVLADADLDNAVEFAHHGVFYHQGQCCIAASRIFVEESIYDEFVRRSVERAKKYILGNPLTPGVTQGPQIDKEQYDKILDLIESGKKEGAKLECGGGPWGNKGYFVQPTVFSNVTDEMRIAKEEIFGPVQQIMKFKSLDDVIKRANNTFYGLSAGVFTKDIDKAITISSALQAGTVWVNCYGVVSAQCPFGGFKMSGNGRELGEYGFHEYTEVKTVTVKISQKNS
KDM4E inh: qHTS Assay for Inhibitors of Human Jumonji Domain Containing 2E (JMJD2E) | Lysine-specific demethylase 4E (Homo sapiens), B2RXH2 | JMJD2E catalytic domain, FDH-coupled NADH fluorescence (FDH is formaldehyde dehydrogenase) | Potency, µM (titrated, usually from 57.1 µM), without a hit: at the top dose activity change, negative = inhibition, actives largely listed as inhibitors | actives 1.6% (n = 230,000);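 further: 0% = wells with enzyme and -100% = buffer wells without enzyme; nearly all actives have a fitted effect of over 50% in size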
HPGD inh: qHTS Assay for Inhibitors of HPGD (15-Hydroxyprostaglandin Dehydrogenase); 15-hydroxyprostaglandin dehydrogenase [NAD(+)] (Homo sapiens), P15428; purified HPGD, NADH fluorescence kinetic, PGE2 substrate; actives 4.3% (n = 150,000); Potency, µM, for inactives: top-dose activity change, negative = inhibition, actives largely listed as inhibitors; further: on the % scale 0 is the no-effect control and ±100 the full control effect
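20 nM HPGD preincubated 15 min at room temperature with compound in 50 mM Tris-HCl pH 8, 0.01% Tween 20. Started with 1 mM NAD+ and 30 uM prostaglandin E2; NADH fluorescence (360/450 nm) read 5 times over 30-s intervals, last minus first.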
HTT ATP protect: qHTS Multiplex Assay to Identify Dual Action Probes in a Cell Model of Huntington: Cytoprotection (ATP). PC12 HTT-Q103 induced, cytoprotection, ATP luminescence, 40 h. Potency, µM (highest dose often 56.4 µM), inactives show cytoprotection (ATP increase), most hits filed as activators. actives 0.14% (n = 230,000). AID 1471, 2008; active means well fitted curve in the direction sought with a large enough effect; inconclusive means small, poorly fitted or top-dose-only effect, or another doubt; inactive means no such curve, though single readings can be large; an effect the other way counts as inactive or inconclusive; further: % of control where 0% means no effect; nearly all actives have a fitted effect of over 45% in size
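Compounds added alongside 100 nM tebufenozide, which induces toxic Q103 huntingtin exon 1-GFP in stable PC12 cells; surviving cells quantified by luminescent ATP measurement. Medium: phenol red-free DMEM, 5% equine and 5% calf serum.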
Lamin A splicing: qHTS Assay for Modulators of Lamin A Splicing; HeLa LMNA splicing GFP/RFP minigene ratio, 48 h; Potency, µM (titrated, usually from 46.1 µM), without a hit: at the highest dose ratio change, negative = inhibition, most hits filed as inhibitors; actives 0.01% (n = 200,000); AID 1487, 2009; active means well fitted inhibition curve with a large enough effect in the signal ratio, with a control signal flat, not every such curve was filed as active; inconclusive means small, poorly fitted or top-dose-only effect, or effect the other way, or a change in a side signal; the % refers to the signal ratio; further: on the % scale 0 is the no-effect control and ±100 the full control effect
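S3 HeLa stable clones carrying a lamin A-EGFP splicing minigene plus DsRed2 were seeded at 600 cells/well in Opti-MEM with 2% FBS, pin-dosed and incubated 48 h at 37°C. Acumen cytometry (488 nm) gave the GFP/RFP total-intensity ratio.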
HTT aggregate: qHTS Multiplex Assay to Identify Dual Action Probes in a Cell Model of Huntington: Aggregate Formation (GFP); Potency, µM (series often up to 46.1 µM), without a hit: at the top dose activity change, negative = inhibition, hits mostly inhibitors; actives 1.1% (n = 220,000); PC12 HttQ103-GFP aggregates, Acumen cytometry, 40 h; active means well fitted curve in the direction sought with a large enough effect; inconclusive means small, poorly fitted or top-dose-only effect, or another doubt; inactive means no such curve, though single readings can be large; an effect the other way counts as inactive or inconclusive; further: on the % scale 0 is the no-effect control and ±100 the full control effect; nearly all actives have a fitted effect of over 60% in size
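Aggregate formation scored by laser-scanning cytometer (488 excitation, 500–530 emission) in lysed PC12 cells expressing Q103-GFP after 100 nM tebufenozide induction; library tested in dose series, with ATPLite reagent added in the multiplex.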
* = called active by the depositor; ? = inconclusive; . = not tested or not shown; [ ] = dose if it differs, or a comment. Hits are enriched below; roughly 9.2% of the tested compounds scored in any of these assays. Unless noted, the call rests on the fitted dose curve; in most records, active means well fitted inhibition curve with a large enough effect (not every such curve was filed as active); inconclusive means small, poorly fitted or top-dose-only effect, or another doubt; inactive means no such curve, though single readings can be large or run the other way. Potency means the concentration at half of the fitted maximal effect.

SMILES	ALDH1A1 inh	KDM4E inh	HPGD inh	HTT ATP protect	Lamin A splicing	HTT aggregate
CCN(Cc1ccncc1)Cc1c(O)ccc2ccccc12	10µM*	?	.	.	.	37%
CCCCOc1ccc(-c2cn3ccccc3n2)cc1[N+](=O)[O-]	10µM*	-7%	-11%	-26%[10 µM]	?	-2%
COc1cc(NC(=O)c2ccccc2F)c(OC)cc1NC(=O)CN1CCOCC1	25µM*	-10%	.	-3%[10 µM]	-22%[46 µM]	-8%[9.22 µM]
O=C(Nc1ccc(N2CCCCC2)c(Cl)c1)c1ccc(N2CCOCC2)c([N+](=O)[O-])c1	8.9µM*	-2%	-17%	-33%	7%[0.0737 µM]	11µM*
Nc1ccc2oc(-c3cccc4ccccc34)nc2c1	?	-7%	22µM*	-32%	1%	-2%
COc1cc(/C=C2/SC(=S)N(c3ccccc3)C2=O)ccc1Oc1nc(N2CCOCC2)nc(N2CCOCC2)n1	0.4µM*	-3%	-14%	-1%[10 µM]	-9%	14%
CNC(=O)c1sc2nc(-c3ccc(OC)cc3)cn2c1C	-7%	?	-26%	-65%	-6%	?
O=C(NCCc1csc(-c2cccc(F)c2)n1)c1ccccc1C(F)(F)F	.	.	.	.	7%[46 µM]	.
O=C(c1ccncc1)N1CCC[C@@]2(CCN(C(c3ccccc3)c3ccccc3)C2)C1	-5%	.	-3%	-3%	.	.
O=C(/C(=C/c1ccccc1)c1ccccc1)N1CCCCC1	4%	-2%	0.71µM*	-9%	-5%[0.0737 µM]	12%
O=C(NCCO)/C(=C/c1cccc([N+](=O)[O-])c1)NC(=O)c1ccco1	3%	7%	.	-19%	.	-2%
COc1ccc(C(=O)CCNc2ccc(C)c(Cl)c2)cc1	3.2µM*	-5%	0%	12%[10 µM]	-5%	6%
Cc1cc(C)n(-c2nnc(Cl)c3ccccc23)n1	3.5µM*	-35%	.	.	.	.
CCCN(CCC)c1ncnc2nc[nH]c12	6%	-1%	-4%	5%	6%	7.9µM*
C/C(=C\C(=O)c1cccnc1)Nc1ccc(O)cc1	?	?	16µM*	-20%	18%	-2%
CC1CCC2C(=O)N3C(CCC(C)[C@H]3c3ccccc3Br)C(=O)N2C1c1ccccc1Br (some centres not stated)	-4%[13.5 µM]	.	.	-11%[10 µM]	.	.
CC(=O)c1cccc(NC(=O)C(C)N(C)CC(=O)Nc2ccc(Cl)cc2)c1 (configuration not stated)	.	-9%	.	7%[10 µM]	.	-5%[9.22 µM]
O=C(c1cccc(F)c1)N1CCC2(CC1)CCN(c1ncccn1)CC2	-3%	.	-12%	-130%	.	.
O=C(NC(=S)Nc1nc2c(s1)CSc1ccccc1-2)c1ccccc1	?	-27%	20µM*	-73%	-21%	?
O=C1C(Nc2ccccc2)=CC(=O)c2ncccc21	16µM*	.	.	-187%	.	.
O=C(O/N=C\c1ccc(N2CCOCC2)c([N+](=O)[O-])c1)c1ccccc1Cl	1.6µM*	-9%	-15%	1%	6%	8%
O=C(N/N=C/c1ccncc1)c1ccccc1	8%	0%	-2%	-8%	-3%[0.0737 µM]	-1%
COC(=O)C1=C(C(=O)OC)[C@@H]2Nc3ccccc3[C@@]23C[C@@H](C(=O)OC)N(S(=O)(=O)c2ccc(OC)cc2)C3=N1	-5%[13.5 µM]	-6%[11.4 µM]	-5%	11%[10 µM]	19%[9.22 µM]	.
C(=N\n1cnnc1)/c1ccc(OCc2ccccc2)cc1	?	?	-29%	-22%	14%	0%
O=C(c1cc2nc(C3CC3)cc(C(F)F)n2n1)N1CCOCC1	?	2%	32µM*	-11%[0.074 µM]	5%	8%
SMILES	ALDH1A1 inh	KDM4E inh	HPGD inh	HTT ATP protect	Lamin A splicing	HTT aggregate
COCC(C)n1c(SCC(=O)N(C)C2CCS(=O)(=O)C2)nc2ccccc2c1=O (configuration not stated)	10%	2%	.	-22%	-3%[46 µM]	-3%
CCCNC(=O)[C@H]1O[C@@H]1C(=O)N[C@H](C(=O)N1CCC[C@H]1C(=O)OC)[C@@H](C)CC	8%	.	.	-73%	.	.
Cc1ccc(-c2nn(-c3ccccc3)cc2C2SCC(=O)N2Cc2ccccc2)o1 (configuration not stated)	28µM*	?	?	16%[10 µM]	-4%	-21%
NS(=O)(=O)c1ccc(NC(=S)NCc2ccccc2)cc1	20µM*	-5%	20µM*	-6%[10 µM]	2%	5%
Cc1onc(-c2ccccc2)c1C(=O)Nc1nnc(COc2ccc(Cl)cc2)s1	1.1µM*	?	2.5µM*	-2%[10 µM]	?	-14%
CC(=O)NC(=S)NNC(=O)COc1ccc([N+](=O)[O-])cc1	22µM*	-1%	.	-13%	.	-10%
O=C(c1cccc(F)c1)N1CCC2(CC1)CN(Cc1ccccc1)C2	3%	.	-3%	4%	.	.
COc1ccc(C(C)=O)cc1COc1ccccc1[N+](=O)[O-]	3.2µM*	3%	.	-34%	?	-1%
O=c1cc(CSc2ccc(Cl)cc2)nc(N2CCCCC2)[nH]1	1%	3%	.	-5%	?	-9%
N#C/C(=C/c1ccc(N2CCCCC2)o1)c1cccc(F)c1	?	?	?	?	-2%	23%

From PubChem BioAssay
